This note sets out measurements from PubChem BioAssay (NCI).

Some test systems named below: T-47D breast; BT-549 breast; MDA-MB-435 melanoma; SW-620 colon; MCF7 breast; HCT-116 colon; HCC-2998 colon; KM12 colon.
Assay in all cases: NCI-60 one-dose screen, 48 h (100 = growth as untreated, 0 = no growth, -100 = all killed)
Holding throughout (details): 10 µM unless noted

Compounds without any hit were thinned out: in the full panel of roughly 83,000, 20% have a hit.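 Values shown are percent growth following 48 h exposure of cells in 96-well plates to a single concentration of compound; below 10 was considered active.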 A number with no mark means an inactive call. Calls of active or inactive are those of the source.

As for `COC(=O)[C@]12CC[C@@H](C)[C@H](C)[C@@H]1C1=CC[C@@H]3[C@@]4(C)C(C=O)=C[C@@](C)(COC(C)=O)[C@@H]4C(=O)C[C@@]3(C)[C@]1(C)CC2`, the growth in the assay on T-47D breast was 39%; in the assay on BT-549 breast it was 32.4%; with MDA-MB-435 melanoma, 50.5%; in the assay with SW-620 colon, 29.1%; in the assay on MCF7 breast it was 22.7%; in the assay on HCT-116 colon, 5.18% (active). In addition, the growth in the assay on HCC-2998 colon was 40%; in the assay with KM12 colon it was 28.4%.

`CC/C=C/C/C=C/C/C=C/C/C=C/C/C=C/C/C=C/CCC(=O)Nc1ccn([C@@H]2O[C@H](CO)[C@@H](O)C2(F)F)c(=O)n1`: the growth in the assay on T-47D breast is 28.9%; in the assay with BT-549 breast, 29.8%; with MDA-MB-435 melanoma, 36.9%; in the assay with SW-620 colon, 30.8%; in the assay on MCF7 breast it was 14.3%; with HCT-116 colon, 12.1%. Further, the growth is 55.1% with HCC-2998 colon and 43.5% in the assay on KM12 colon.

For the molecule `Cc1ccc(C(=NN=C(N)N)c2ccc(C)cc2)cc1`, the growth in the assay on T-47D breast was 20.3%; in the assay on BT-549 breast, -24.8% (active); in the assay with MDA-MB-435 melanoma it was -39% (active); in the assay on SW-620 colon, 28.4%; in the assay with MCF7 breast it was 2.04% (active); in the assay on HCT-116 colon it was 2.81% (active). Besides, the growth in the assay on KM12 colon is 1.93% (active).

On to `CC/C=C\C[C@H](O)C/C=C1/C(=O)C=C[C@@H]1C/C=C\CCCC(=O)OC`, for which the growth was -0.483% (active) with T-47D breast; -20.6% (active) with BT-549 breast; 4.45% (active) in the assay on MDA-MB-435 melanoma; -44.4% (active) with SW-620 colon; 4.43% (active) in the assay with MCF7 breast; -56.5% (active) with HCT-116 colon. The growth in the assay with HCC-2998 colon was -78.4% (active); in the assay with KM12 colon it was -54.3% (active).

Consider `OC(COc1ccccc1Cl)COc1ccccc1Cl`, for which the growth was 97.1% in the assay on T-47D breast; 86.6% with BT-549 breast; 94.8% with MDA-MB-435 melanoma; 97.9% in the assay with SW-620 colon; 94.8% in the assay on MCF7 breast; 90.9% in the assay on HCT-116 colon. The growth with KM12 colon is 99.2%.

On to `O=C1c2cccc(NCCN=Cc3cc([N+](=O)[O-])ccc3O)c2C(=O)c2c(NCCN=Cc3cc([N+](=O)[O-])ccc3O)cccc21`, for which the growth in the assay with T-47D breast is 75.8%; in the assay on BT-549 breast it was 107%; with MDA-MB-435 melanoma it was 99.3%; in the assay with SW-620 colon, 29.8%; in the assay with MCF7 breast, 20.8%; with HCT-116 colon it was 33.3%. Further, in the assay on KM12 colon, the growth is 46.8%.

With `COc1ccc(-c2nc3ccc4[nH]ncc4c3c3c2CCCC3)cc1B(O)O`, the growth in the assay with T-47D breast is 46.9%; in the assay with BT-549 breast it was 41.4%; in the assay on MDA-MB-435 melanoma it was 32.4%; in the assay with SW-620 colon, 33.4%; in the assay on MCF7 breast, 60.1%; in the assay on HCT-116 colon, 27%. Further, the growth in the assay on HCC-2998 colon is 69.8%; in the assay on KM12 colon, 42.7%.

As for `COC(=O)[C@]12CC[C@@H](C)[C@H](C)[C@@H]1C1=CC[C@@H]3[C@@]4(C)C(C=O)=C[C@@](C)(COC(=O)/C=C/c5ccccc5)[C@@H]4[C@H](O)C[C@@]3(C)[C@]1(C)CC2`, the growth with T-47D breast was -6.88% (active); in the assay on BT-549 breast it was -7.43% (active); with MDA-MB-435 melanoma it was -6.08% (active); in the assay on SW-620 colon it was 5.68% (active); with MCF7 breast, 10.6%; with HCT-116 colon it was -72.5% (active). Moreover, the growth with HCC-2998 colon is -29.9% (active); in the assay with KM12 colon it was 6.25% (active).

As to `CC1(C)OC2C(CO[Si](C)(C)C(C)(C)C)OC(n3c(I)c(C#C[Si](C)(C)C)c(=O)[nH]c3=O)C2O1` (centres undefined), the growth was 96.2% in the assay with T-47D breast; 118% with BT-549 breast; 83% with MDA-MB-435 melanoma; -43% (active) with SW-620 colon; 106% in the assay on MCF7 breast; 71% in the assay on HCT-116 colon. The figures for the growth in the assay with HCC-2998 colon and in the assay with KM12 colon were -51% (active) and 107%, respectively.

As for `CC/C=C1/C(=O)C=C[C@@H]1C/C=C\CCCC(=O)O`, the growth is 71.8% in the assay on T-47D breast; 76.5% in the assay on BT-549 breast; 54.1% in the assay on MDA-MB-435 melanoma; 43.5% with SW-620 colon; 19.8% with MCF7 breast; 35.5% in the assay with HCT-116 colon. Also, the growth with HCC-2998 colon was 95.1%; in the assay on KM12 colon it was 63.4%.

`Nc1cc2c3c(cccc3c1)C(=O)N(CCN1CCCC1)C2=O`: the growth in the assay with T-47D breast is 18%; in the assay with BT-549 breast, 74.7%; with MDA-MB-435 melanoma, 48.7%; in the assay with SW-620 colon it was 20.3%; in the assay with MCF7 breast, 6.93% (active); in the assay on HCT-116 colon, 17.4%. Besides, the growth is 44.1% in the assay with HCC-2998 colon and 34.7% in the assay on KM12 colon.

With `COc1ccc2c(c1)O/C(=C\c1cccc(OCC(=O)Nc3nc4ccccc4s3)c1)C2=O`, the growth in the assay on T-47D breast is 62.1%; in the assay with BT-549 breast, -51.7% (active); with MDA-MB-435 melanoma, 96.5%; with SW-620 colon it was 79%; with MCF7 breast it was 73.7%; in the assay on HCT-116 colon it was 76.5%. Also, the growth in the assay on KM12 colon was 88.2%.

`CCc1c2c(nc3ccc(OC(=O)NCc4ccc(B5OC(C)(C)C(C)(C)O5)cc4)cc13)-c1cc3c(c(=O)n1C2)COC(=O)[C@]3(O)CC`: the growth in the assay with T-47D breast is 4.82% (active); in the assay with BT-549 breast, 4.12% (active); in the assay with MDA-MB-435 melanoma, -35.2% (active); with SW-620 colon, 8.04% (active); in the assay with MCF7 breast it was 2.39% (active); in the assay on HCT-116 colon it was 2.81% (active). The results for the growth in the assay on HCC-2998 colon and in the assay with KM12 colon were -8.14% (active) and -5.38% (active), respectively.

In the case of `CC(C)(C)n1cc(-c2ccnc(NCCCNS(=O)(=O)c3ccccc3)c2)c(-c2ccccc2)n1`, the growth with T-47D breast was 9.34% (active); in the assay on BT-549 breast it was 53.4%; in the assay on MDA-MB-435 melanoma, 82.1%; in the assay with SW-620 colon, 77.1%; in the assay on MCF7 breast it was 62%; in the assay on HCT-116 colon it was 57.5%. For the same molecule, the growth in the assay on HCC-2998 colon is 78.1%; in the assay on KM12 colon, 71.9%.

For the molecule `CC(=O)N1C(=S)NC(=O)C1Cn1c(-c2ccccc2)nc2ccccc21` (centres undefined), the growth with T-47D breast was 95.3%; in the assay on BT-549 breast, 109%; in the assay with MDA-MB-435 melanoma, 100%; in the assay on SW-620 colon, 103%; in the assay on MCF7 breast, 88.7%; with HCT-116 colon, 90.2%. Besides, the growth was 110% in the assay with HCC-2998 colon and 100% with KM12 colon.

Consider `C[C@@]1(CCC#N)[C@H]2CC[C@@H]3[C@H]4[C@H](C(=O)/C=C/c5cccnc5)CC[C@]4(C#N)CC[C@@]3(C)[C@]2(C)CC[C@H]1C(=O)/C=C/c1cccnc1`, for which the growth is 65.2% with T-47D breast; 80.7% with BT-549 breast; 34% in the assay on MDA-MB-435 melanoma; 37.2% in the assay on SW-620 colon; 39.4% with MCF7 breast; 20% with HCT-116 colon. The figures for the growth in the assay with HCC-2998 colon and in the assay with KM12 colon were 105% and 36%, respectively.
